Assay results as given in PubChem BioAssay (NCATS).
Records with an inconclusive call do not appear. Calls of active or inactive are those of the source. Calls follow the shape of the dose curve; as a rule, active = well fitted curve in the direction sought with a large enough effect; inconclusive = small, poorly fitted or top-dose-only effect, or another doubt; inactive = no such curve, though single readings can be large; an effect the other way counts as inactive or inconclusive.

What was measured:
[1] = system: Zika virus NS2B-NS3 protease (linked construct); assay: Primary screen NINDS Rhodamine qHTS for Zika virus inhibitors (AID 1347160); also: nearly all actives have a fitted effect of over 55% in size; as to activity change, negative = inhibition: % is scaled to controls: 0 for no effect and ±100 for the full control effect
Procedure, shortened: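 Percent inhibition, normalized to uninhibited and enzyme-free controls, is fitted to a 4-parameter Hill equation. Fluorescence change comes from a 15-min cleavage of 1.5 microM bis-peptide Rhodamine110 substrate by 25 nM linked NS2B-NS3 at room temperature.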

[2] = biological target: Calcium and integrin-binding protein 1 (Homo sapiens) (UniProt Q99828); assay: Primary qHTS for Identification of Calcium Integrin Binding Protein 1 (CIB1) Competitor (AID 1508620);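 also: GST tagged CIB1 binding a fluorescein labelled alphaIIb integrin peptide tracer; top concentration of the series differs between compounds; % is scaled to controls: 0 for no effect and ±100 for the full control effect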
Sequence of Calcium and integrin-binding protein 1 (Homo sapiens) (Q99828 whole entry, looked up): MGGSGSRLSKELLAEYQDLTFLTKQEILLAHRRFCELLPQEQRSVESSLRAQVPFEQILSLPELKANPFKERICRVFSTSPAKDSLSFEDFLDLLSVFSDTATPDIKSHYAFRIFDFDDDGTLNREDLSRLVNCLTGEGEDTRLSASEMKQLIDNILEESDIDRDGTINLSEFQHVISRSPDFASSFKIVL
Procedure, shortened: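 Fluorescence polarization competition: CIB1-GST (1 uM final) preincubated with compound 15 min at room temperature, then FITC-labeled alphaIIb peptide (100 nM final) added for another 15 min. Polarization read at Ex 480/Em 540.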

[3] = biological target: Glutathione peroxidase 1 (Homo sapiens) (UniProt P07203); assay: Primary qHTS Assay for Inhibitors of Recombinant Selenoprotein Glutathione Peroxidase 1 (GPX1) (AID 1845191); also: nearly all actives have a fitted effect of over 65% in size
Sequence of Glutathione peroxidase 1 (Homo sapiens) (P07203 whole entry, looked up): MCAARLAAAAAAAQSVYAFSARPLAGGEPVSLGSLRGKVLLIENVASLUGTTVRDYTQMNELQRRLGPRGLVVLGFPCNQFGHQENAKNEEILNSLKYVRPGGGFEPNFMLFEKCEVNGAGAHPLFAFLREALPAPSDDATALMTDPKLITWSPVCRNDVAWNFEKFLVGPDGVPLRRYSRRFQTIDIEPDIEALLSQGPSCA
Procedure, shortened: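 Recombinant GPX1 (10 nM final) was preincubated with compound for 30 min at room temperature, then reacted with 1 mM GSH, 0.5 mM CHP, 0.5 mM NADPH and 100 nM glutathione reductase; NADPH fluorescence (340/450 nm) was read at 0 and 15 min.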

[4] = biological target: Phospholipid hydroperoxide glutathione peroxidase GPX4 (Homo sapiens) (UniProt P36969); assay: Primary qHTS Assay for Inhibitors of Recombinant Selenoprotein Glutathione Peroxidase 4 (GPX4) (AID 1845192); also: nearly all actives have a fitted effect of over 65% in size
Sequence of Phospholipid hydroperoxide glutathione peroxidase GPX4 (Homo sapiens) (P36969 whole entry, looked up): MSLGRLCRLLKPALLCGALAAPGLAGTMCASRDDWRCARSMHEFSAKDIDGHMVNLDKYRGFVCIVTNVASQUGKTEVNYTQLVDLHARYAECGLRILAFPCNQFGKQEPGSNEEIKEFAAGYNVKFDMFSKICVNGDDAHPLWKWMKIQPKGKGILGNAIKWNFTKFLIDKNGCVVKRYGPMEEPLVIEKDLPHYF
Procedure, shortened: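 GR-coupled readout: 100 nM GR, 1 mM GSH, 0.5 mM NADPH; NADPH fluorescence (ex 340/em 450 nm) read at t=0 and after 15 min RT. GPX4 200 nM, preincubated 30 min with compound; substrate 0.5 mM CHP.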

[5] = biological target: Luciferin 4-monooxygenase (Photinus pyralis) (UniProt P08659); assay: Primary firefly luciferase (FLuc) qHTS assay for identification of artifact compounds. (AID 1845220); details: outcome: dose series up to 54.1 µM unless noted; also: nearly all actives have a fitted effect of over 60% in size;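 as to activity change, negative = inhibition: plate controls were DMSO vehicle for no effect and no enzyme for full effect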
Procedure, shortened: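 qHTS, 15 min compound preincubation with substrate (10 uM luciferin, 10 uM ATP) at RT, then 10 nM FLuc; 5 min; luminescence; % inhibition vs no-enzyme/DMSO controls, 4-parameter Hill fit.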

[6] = Primary fluorescence-based thiol-reactive (MSTI) qHTS assay for identification of artifact compounds. (AID 1845221);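 also: thiol-reactive compounds lower the probe fluorescence signal; nearly all actives have a fitted effect of over 65% in size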
Procedure, shortened: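 Compounds were incubated 1 h at room temperature in the dark with the MSTI probe (4 uM) in PBS pH 7.4, 2% DMSO. Signals were normalized between Acetyl-MSTI and MSTI.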

[7] = system: Nanoluciferase (engineered Oplophorus gracilirostris luciferase); assay: Primary Nanoluciferase (NLuc) qHTS assay for identification of artifact compounds. (AID 1845222);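 also: 0% = DMSO and -100% = no enzyme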
Procedure, shortened: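 Luminescence read-out of secreted NLuc in S16 cell conditioned medium (1:55); compounds tested with 15 min RT preincubation, then Nano-Glo substrate 1:100, 5 min. % inhibition vs no-enzyme and DMSO controls, 4-parameter Hill fit.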

[8] = system: HaCat; assay: Cytotoxic Profiling of Annotated Libraries Using Quantitative High-Throughput Screening (AID 1296008); details: Five cell lines viability, CellTiter-Glo ATP luminescence, 48-72 h; max response: hits give low values; also: nearly all actives have a fitted effect of over 60% in size; also: potency is read from the fitted curve at half-maximal effect; as to max response: % is scaled to controls: 0 for no effect and ±100 for the full control effect
Procedure, shortened: (§1)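 Compounds were pin-transferred onto cells and incubated 48 or 72 hr at 37 degree Celsius, 95% humidity. CellTiter-Glo was added, plates sat 10 min at room temperature, then ATP-coupled luminescence was imaged as the viability read-out.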

[9] = system: JEG-3; assay: Primary qHTS to identify gynecologic anti-cancer compounds using libraries of approved drugs and bioactive compounds (AID 1345084); details: Gynecologic cancer cell panel viability, ATPlite luminescence, 48 h; series mostly up to 57.5 µM; also: nearly all actives have a fitted effect of over 55% in size; also: potency is read from the fitted curve at half-maximal effect
Procedure, shortened: (§2)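 Luminescence from the ATPlite ATP-monitoring reagent indicates viable cell number; lower signal means cytotoxicity. Cells received compound 16 h after seeding and were exposed for 48 h across five concentrations.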

[10] = system: Tov-21-G; assay: as above; details: Gynecologic cancer cell panel viability, ATPlite luminescence, 48 h; series mostly up to 57.5 µM
Procedure, shortened: as §2

[11] = Primary redox qHTS assay for identification of artifact compounds. (AID 1845223);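 also: 0% = DMSO and 100% = reference compound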
Procedure, shortened: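 Amplex Red (25 uM) and HRP (250 mU/mL) in HBSS, with compounds for 15 min, then 250 uM DTT for 30 min, room temperature, dark. Fluorescence 525/598 nm read; normalized to DMSO and 10 uM DA3003; Hill fit.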

[12] = system: NIH3T3; assay: Cytotoxic Profiling of Annotated Libraries Using Quantitative High-Throughput Screening (AID 1296008); details: Five cell lines viability, CellTiter-Glo ATP luminescence, 48-72 h; max response: hits give low values; also: nearly all actives have a fitted effect of over 60% in size; also: potency is read from the fitted curve at half-maximal effect; as to max response: % is scaled to controls: 0 for no effect and ±100 for the full control effect
Procedure, shortened: as §1

[13] = system: C33A; assay: Primary qHTS to identify gynecologic anti-cancer compounds using libraries of approved drugs and bioactive compounds (AID 1345084); details: Gynecologic cancer cell panel viability, ATPlite luminescence, 48 h; series mostly up to 57.5 µM; also: nearly all actives have a fitted effect of over 55% in size; also: potency is read from the fitted curve at half-maximal effect
Procedure, shortened: as §2

[14] = system: CASKI; assay: as above; details: Gynecologic cancer cell panel viability, ATPlite luminescence, 48 h; series mostly up to 57.5 µM
Procedure, shortened: as §2

[15] = system: Es-2; assay: as above; details: Gynecologic cancer cell panel viability, ATPlite luminescence, 48 h; series mostly up to 57.5 µM
Procedure, shortened: as §2

[16] = system: Hek293T; assay: as above; details: Gynecologic cancer cell panel viability, ATPlite luminescence, 48 h, control line for the selectivity index; series mostly up to 57.5 µM
Procedure, shortened: as §2

[17] = system: OV90; assay: as above; details: Gynecologic cancer cell panel viability, ATPlite luminescence, 48 h; series mostly up to 57.5 µM
Procedure, shortened: as §2

[18] = system: PA-1; assay: as above; details: Gynecologic cancer cell panel viability, ATPlite luminescence, 48 h; series mostly up to 57.5 µM
Procedure, shortened: as §2

[19] = system: Tov112D; assay: as above; details: Gynecologic cancer cell panel viability, ATPlite luminescence, 48 h; series mostly up to 57.5 µM
Procedure, shortened: as §2

[20] = system: CAOV3; assay: as above; details: Gynecologic cancer cell panel viability, ATPlite luminescence, 48 h; series mostly up to 57.5 µM
Procedure, shortened: as §2

C/C=C(/C)C(=O)O[C@H]1[C@@H]2[C@H](C)C(=O)O[C@@H]2C[C@@H](C)[C@@H]2C=CC(=O)[C@]21C
inactive: Potency [1] | Potency [2] | Potency [3] | Potency [4] | outcome [5] | Potency [6] | Potency [7] | max response [8] -11.7% | Potency [9] | Potency [10]

CCCCCn1cc(C(=O)Cc2ccccc2OC)c2ccccc21
inactive: Potency [1] | Potency [3] | Potency [4] | outcome [5] | Potency [6] | Potency [7] | Potency [11] | max response [8] -10.3% | max response [12] -7.87% | Potency [13] | Potency [14] | Potency [15] | Potency [16] | Potency [9] | Potency [17] | Potency [18] | Potency [10] | Potency [19]

COc1ccc(CC2C(=O)NC(C)C(=O)N(C)C3Cc4ccc(cc4)Oc4cc(ccc4OC4OC(CO)C(O)C(O)C4O)CC(C(=O)NC(C)C(=O)NC(CCC(=O)O)C(=O)N2C)N(C)C3=O)cc1 (stereo unspecified)
active: Potency [18] 7.08 µM
inactive: Potency [1] | Potency [2] | Potency [3] | Potency [4] | activity change, negative = inhibition [5] -19.1% [at 11.6 µM] | activity change, negative = thiol reactive [6] -0.882% [at 11.5 µM] | activity, negative = inhibition [7] -15.7% [at 11.6 µM] | outcome [8] | activity change, negative = cytotoxicity [14] -30.7% [at 11.6 µM] | activity change, negative = cytotoxicity [9] -7.62% [at 11.6 µM] | activity change, negative = cytotoxicity [17] -30.8% [at 11.6 µM]

C/C=C(\C)C(=O)O[C@@H]1[C@@H](C)[C@]2(O)C3C=C(C)C(=O)[C@@]3(O)CC(CO)=C[C@H]2C2C(C)(C)[C@@]21OC(=O)C(C)CC (stereo partly specified)
inactive: Potency [1] | Potency [2] | Potency [3] | Potency [4] | outcome [5] | Potency [6] | Potency [7] | Potency [11] | outcome [8] | outcome [12] | Potency [13] | Potency [20] | Potency [14] | Potency [16] | Potency [17] | Potency [10] | Potency [19]

COC[C@]12CN(C)C3C4[C@H](OC)[C@H]1C3(C(OC)C[C@H]2O)[C@H]1C[C@@]2(O)[C@H](OC(=O)c3ccccc3)[C@@H]1[C@]4(O)[C@@H](O)[C@@H]2OC (stereo partly specified)
inactive: Potency [1] | Potency [2] | Potency [3] | Potency [4] | Potency [6] | max response [8] -14.8% | Potency [20]

C=C(CO)[C@@]12O[C@@H]1[C@@]1(C)C(=CC2=O)CC[C@@H](O)[C@@H]1C
inactive: Potency [1] | Potency [2] | Potency [3] | Potency [4] | outcome [5] | Potency [6] | Potency [7] | Potency [11] | outcome [8] | Potency [14] | Potency [9]
active: Potency [12] 7.31 µM

CCCCn1cc(C(=O)c2cccc3ccccc23)c2ccccc21
inactive: Potency [1] | Potency [2] | Potency [3] | outcome [5] | Potency [6] | Potency [7] | Potency [11] | outcome [8] | max response [12] 3.07% | Potency [13] | Potency [20] | Potency [14] | Potency [15] | Potency [9] | Potency [17] | Potency [18] | Potency [10] | Potency [19]

CCOC(=O)c1ccnc2cc(C(OCCN3CCCCC3)c3ccccc3Cl)sc12 (stereo unspecified)
inactive: Potency [1] | Potency [2] | Potency [3] | Potency [4] | Potency [6] | Potency [7] | Potency [11] | outcome [8] | Potency [20]

C=C1[C@@H](O)[C@]2(O)OC[C@]34C2[C@]2(C)C(C[C@H]3OC(=O)[C@H](O)[C@@]14O)C(C)=CC(=O)[C@H]2O (stereo partly specified)
inactive: Potency [1] | Potency [2] | Potency [3] | Potency [4] | outcome [5] inactive [at 25.7 µM] | Potency [6] | Potency [7] | Potency [11] | max response [8] 3.98% | max response [12] -5.4% | Potency [14] | Potency [15] | Potency [9] | Potency [17] | Potency [10]

CC1CCCCCC(=O)c2c(O)cc(O)cc2CC(=O)O1 (stereo unspecified)
inactive: Potency [1] | Potency [2] | Potency [3] | Potency [4] | outcome [5] | Potency [6] | Potency [11] | outcome [8] | max response [12] 2.84% | Potency [13] | Potency [20] | Potency [14] | Potency [15] | Potency [16] | Potency [9] | Potency [17] | Potency [18] | Potency [10] | Potency [19]

Fc1cc(F)c2c(c1)[C@H]1C=CC[C@H]1C(c1cccnc1)N2 (stereo partly specified)
active: Potency [9] 25.1 µM
inactive: Potency [1] | Potency [2] | Potency [3] | Potency [4] | outcome [5] | Potency [7] | Potency [11]

Cc1ncc(OC[C@@]2(c3cccc(F)c3)C[C@H]2C(=O)Nc2ccc(F)cn2)c(C)n1
inactive: Potency [3] | Potency [4] | outcome [8] | outcome [12]

Cc1cccc(NC(=O)c2ccc(C(F)(F)F)cc2C(=O)O)n1
inactive: Potency [1] | Potency [3] | outcome [5] | Potency [6] | Potency [7] | Potency [11] | outcome [8] | Potency [14] | Potency [17]

CC1=CC2/C=C(\C)CCC(O)C(O)/C=C/C(=O)C23C(=O)NC(CC(C)C)C3C1C (stereo unspecified)
active: Potency [12] 7.96 µM | Potency [15] 10 µM | Potency [16] 7.94 µM | Potency [18] 12.6 µM | Potency [19] 10 µM
inactive: Potency [1] | Potency [2] | Potency [3] | Potency [4] | Potency [6] | Potency [11] | Potency [10]

CC(C)OC(=O)c1ccnc2cc(C(OCCN3CCCCC3)c3ccccc3Cl)sc12 (stereo unspecified)
inactive: Potency [1] | Potency [2] | Potency [3] | Potency [4] | outcome [5] | Potency [6] | Potency [7] | outcome [8] | Potency [13] | Potency [14] | Potency [15] | Potency [16] | Potency [9] | Potency [18] | Potency [10] | Potency [19]
